# Assay results published in the supplement of paper PMC8728848.
# The entries come from a sample that favours the strongest signals as a whole.
# B1: CVN-E41G (protein)
# chain: MHHHHHHENLYFQSGNFSQACYNSAIQGSVLTSTCIRTNGGYNTSSIDLNSVIGNVDGSLKWQGSNFIETCRNTQLAGSSELAAECKTRAQQFVSTKINLDDHIAAIDGTLKYE
# Key:
# Assay in all cases: glycan array binding signal (z-score within array); higher = stronger binding
# Conditions in all cases: glycan notation: IUPAC condensed, linker removed; mutation: E41G
# Fuc(a1-2)Gal(b1-3)GalNAc = molecular target: Fuc(a1-2)Gal(b1-3)GalNAc
# Procedure, shortened: (§1)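 Negative Z-scores can be read as non-binding. The Z-score is calculated within each array and then averaged across arrays of one protein sequence at different concentrations or buffers and across linkers. Arrays, 3228 in all, were curated from the Consortium for Functional Glycomics database and kept only where the protein sequence was available.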
# [1] = molecular target: Fuc(a1-2)Gal(b1-3)GlcNAc(b1-3)GalNAc
# Procedure, shortened: as §1
# [2] = molecular target: Fuc(a1-2)Gal(b1-3)GlcNAc(b1-3)[Fuc(a1-2)Gal(b1-3)GlcNAc(b1-6)]GalNAc
# Procedure, shortened: as §1
# [3] = molecular target: Fuc(a1-2)Gal(b1-3)GlcNAc6S
# Procedure, shortened: as §1
# [4] = molecular target: Fuc(a1-2)Gal(b1-3)[Fuc(a1-4)]GlcNAc
# Procedure, shortened: as §1
# [5] = molecular target: Fuc(a1-2)Gal(b1-4)GlcNAc6S
# Procedure, shortened: as §1
# [6] = molecular target: Fuc(a1-2)Gal(b1-4)[Fuc(a1-3)]GlcNAc(b1-2)[Fuc(a1-2)Gal(b1-4)[Fuc(a1-3)]GlcNAc(b1-4)]Man(a1-3)[Fuc(a1-2)Gal(b1-4)[Fuc(a1-3)]GlcNAc(b1-2)Man(a1-6)]Man(b1-4)GlcNAc(b1-4)GlcNAc
# Procedure, shortened: as §1
# [7] = molecular target: Fuc(a1-2)Gal6S(b1-4)Glc6S
# Procedure, shortened: as §1
# [8] = molecular target: Fuc(a1-2)[Gal(a1-3)]Gal(b1-4)Glc
# Procedure, shortened: as §1
# [9] = molecular target: Fuc(a1-2)[Gal(a1-3)]Gal(b1-4)GlcNAc(b1-2)Man(a1-3)[Fuc(a1-2)[Gal(a1-3)]Gal(b1-4)GlcNAc(b1-2)Man(a1-6)]Man(b1-4)GlcNAc(b1-4)GlcNAc
# Procedure, shortened: as §1
# [10] = molecular target: Fuc(a1-2)[Gal(a1-3)]Gal(b1-4)GlcNAc(b1-3)GalNAc
# Procedure, shortened: as §1
# [11] = molecular target: Fuc(a1-2)[GalNAc(a1-3)]Gal(b1-3)GlcNAc(b1-2)Man(a1-3)[Fuc(a1-2)[GalNAc(a1-3)]Gal(b1-3)GlcNAc(b1-2)Man(a1-6)]Man(b1-4)GlcNAc(b1-4)[Fuc(a1-6)]GlcNAc
# Procedure, shortened: as §1
# [12] = molecular target: Fuc(a1-2)[GalNAc(a1-3)]Gal(b1-4)GlcNAc(b1-3)Gal(b1-4)GlcNAc(b1-3)Gal(b1-4)GlcNAc
# Procedure, shortened: as §1
# Gal(a1-3)Gal(b1-3)GlcNAc = molecular target: Gal(a1-3)Gal(b1-3)GlcNAc
# Procedure, shortened: as §1
# [13] = molecular target: Gal(a1-3)Gal(b1-3)[Fuc(a1-4)]GlcNAc(b1-2)Man(a1-3)[Gal(a1-3)Gal(b1-3)[Fuc(a1-4)]GlcNAc(b1-2)Man(a1-6)]Man(b1-4)GlcNAc(b1-4)GlcNAc
# Procedure, shortened: as §1
# Gal(b1-2)Gal = molecular target: Gal(b1-2)Gal
# Procedure, shortened: as §1
# [14] = molecular target: Gal(b1-3)GalNAc(a1-3)[Fuc(a1-2)]Gal(b1-4)Glc
# Procedure, shortened: as §1
# [15] = molecular target: Gal(b1-3)GlcNAc(b1-2)Man(a1-3)[Gal(b1-3)GlcNAc(b1-2)Man(a1-6)]Man(b1-4)GlcNAc(b1-4)GlcNAc
# Procedure, shortened: as §1
# [16] = molecular target: Gal(b1-3)GlcNAc(b1-2)Man(a1-3)[Gal(b1-3)GlcNAc(b1-2)Man(a1-6)]Man(b1-4)GlcNAc(b1-4)[Fuc(a1-6)]GlcNAc
# Procedure, shortened: as §1
# [17] = molecular target: Gal(b1-3)GlcNAc(b1-3)Gal(b1-3)GlcNAc
# Procedure, shortened: as §1
# [18] = molecular target: Gal(b1-3)GlcNAc(b1-3)Gal(b1-4)GlcNAc(b1-2)[Gal(b1-3)GlcNAc(b1-3)Gal(b1-4)GlcNAc(b1-6)]Man(a1-6)[Gal(b1-3)GlcNAc(b1-3)Gal(b1-4)GlcNAc(b1-2)Man(a1-3)]Man(b1-4)GlcNAc(b1-4)[Fuc(a1-6)]GlcNAc
# Procedure, shortened: as §1
# [19] = molecular target: Gal(b1-3)[Fuc(a1-4)]GlcNAc(b1-3)Gal(b1-4)[Fuc(a1-3)]GlcNAc
# Procedure, shortened: as §1
# [20] = molecular target: Gal(b1-3)[Neu5Ac(b2-6)]GalNAc
# Procedure, shortened: as §1
# [21] = molecular target: Gal(b1-4)GlcNAc(b1-2)Man(a1-3)[Gal(b1-4)GlcNAc(b1-2)Man(a1-6)]Man(b1-4)GlcNAc(b1-4)[Fuc(a1-6)]GlcNAc
# Procedure, shortened: as §1
# [22] = molecular target: Gal(b1-4)GlcNAc(b1-2)[Gal(b1-4)GlcNAc(b1-4)]Man(a1-3)[Gal(b1-4)GlcNAc(b1-2)Man(a1-6)]Man(b1-4)GlcNAc(b1-4)GlcNAc
# Procedure, shortened: as §1
# [23] = molecular target: Gal(b1-4)GlcNAc(b1-3)Gal(b1-4)GlcNAc(b1-3)Gal(b1-4)GlcNAc(b1-3)Gal(b1-4)GlcNAc(b1-2)[Gal(b1-4)GlcNAc(b1-3)Gal(b1-4)GlcNAc(b1-3)Gal(b1-4)GlcNAc(b1-3)Gal(b1-4)GlcNAc(b1-6)]Man(a1-6)[Gal(b1-4)GlcNAc(b1-3)Gal(b1-4)GlcNAc(b1-3)Gal(b1-4)GlcNAc(b1-3)Gal(b1-4)GlcNAc(b1-2)Man(a1-3)]Man(b1-4)GlcNAc(b1-4)[Fuc(a1-6)]GlcNAc
# Procedure, shortened: as §1
# [24] = molecular target: Gal(b1-4)GlcNAc(b1-3)Gal(b1-4)[Fuc(a1-3)]GlcNAc(b1-3)Gal(b1-4)[Fuc(a1-3)]GlcNAc
# Procedure, shortened: as §1
binder,measurement,setting,value
B1,glycan array binding signal (z-score),Fuc(a1-2)Gal(b1-3)GalNAc,-0.178
same,glycan array binding signal (z-score),[1],-0.168
same,glycan array binding signal (z-score),[2],-0.093
same,glycan array binding signal (z-score),[3],-0.182
same,glycan array binding signal (z-score),[4],-0.157
same,glycan array binding signal (z-score),[5],-0.144
same,glycan array binding signal (z-score),[6],0.014
same,glycan array binding signal (z-score),[7],-0.023
same,glycan array binding signal (z-score),[8],-0.166
same,glycan array binding signal (z-score),[9],-0.122
same,glycan array binding signal (z-score),[10],-0.189
same,glycan array binding signal (z-score),[11],0.532
same,glycan array binding signal (z-score),[12],-0.163
same,glycan array binding signal (z-score),Gal(a1-3)Gal(b1-3)GlcNAc,-0.138
same,glycan array binding signal (z-score),[13],1
same,glycan array binding signal (z-score),Gal(b1-2)Gal,-0.147
same,glycan array binding signal (z-score),[14],-0.175
same,glycan array binding signal (z-score),[15],0.069
same,glycan array binding signal (z-score),[16],-0.141
same,glycan array binding signal (z-score),[17],-0.13
same,glycan array binding signal (z-score),[18],1.02
same,glycan array binding signal (z-score),[19],-0.151
same,glycan array binding signal (z-score),[20],-0.158
same,glycan array binding signal (z-score),[21],-0.15
same,glycan array binding signal (z-score),[22],-0.165
same,glycan array binding signal (z-score),[23],-0.125
same,glycan array binding signal (z-score),[24],-0.099
